Source: PubChem BioAssay (National Center for Advancing Translational Sciences (NCATS))
ALOX15 inhib: 15-hLO (ALOX15) enzyme inhibition | purified 15hLO-1, xylenol orange hydroperoxide absorbance | Potency, µM (top dose mostly 57.1 µM), most hits filed as inhibitors | actives 1.4% (n = 74,000) | AID 887; further: nearly all actives have a fitted effect of over 55% in size
Target sequence (P16050 whole entry, looked up): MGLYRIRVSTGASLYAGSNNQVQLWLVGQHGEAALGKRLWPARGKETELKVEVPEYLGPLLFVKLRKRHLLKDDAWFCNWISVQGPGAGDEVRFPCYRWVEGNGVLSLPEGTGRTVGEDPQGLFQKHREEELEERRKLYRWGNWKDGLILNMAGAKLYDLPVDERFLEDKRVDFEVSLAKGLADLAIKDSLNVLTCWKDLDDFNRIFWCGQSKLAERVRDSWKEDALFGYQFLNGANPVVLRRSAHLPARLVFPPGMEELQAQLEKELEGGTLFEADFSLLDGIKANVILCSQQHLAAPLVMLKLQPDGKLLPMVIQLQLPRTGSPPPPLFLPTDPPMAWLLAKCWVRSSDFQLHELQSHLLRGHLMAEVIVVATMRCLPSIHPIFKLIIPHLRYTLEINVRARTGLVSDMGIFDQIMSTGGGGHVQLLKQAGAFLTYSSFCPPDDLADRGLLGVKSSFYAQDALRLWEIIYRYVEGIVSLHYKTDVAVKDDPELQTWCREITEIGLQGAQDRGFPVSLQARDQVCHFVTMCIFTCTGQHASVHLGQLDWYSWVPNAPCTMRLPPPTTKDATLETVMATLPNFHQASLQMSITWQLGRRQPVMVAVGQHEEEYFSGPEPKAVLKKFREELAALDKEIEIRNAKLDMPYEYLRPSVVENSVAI
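Hydroperoxide formed from arachidonic acid (50 uM) by purified human 15hLO-1 (40 nM) oxidizes ferrous iron, and the ferric-xylenol orange complex is read at 573 versus 405 nm. Compounds were preincubated 15 min; reaction ran 6 min at room temperature.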
BRCT inh red: disrupts BRCA1 BRCT binding to phosphoprotein, red fluorophore readout. P38398. BRCT-phosphopeptide binding, red fluorescence polarization. Potency, µM (series often up to 76.9 µM), usual class: inhibitors. actives 0.03% (n = 75,000). AID 892
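Fluorescence polarization: 100 nM His-tagged BRCA1 BRCT with 100 nM TAMRA-labelled phospho-BACH1 decapeptide, phosphate buffer pH 7.3 with 150 mM NaCl, DTT, 0.01% Tween 20; 12 min RT. Binding inhibition seen as FP decrease.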
BRCT PPI green: blocks human BRCA1 BRCT binding to phosphopeptide, green readout; Potency, µM (series often up to 76.9 µM), most hits filed as inhibitors; actives 0.05% (n = 75,000); P38398; BRCA1 BRCT-phosphopeptide binding, green fluorescence polarization; AID 875
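Compounds were incubated for 12 min at room temperature with a complex of 100 nM fluorescein-tagged pBACH1 decapeptide and 250 nM His-tagged BRCT protein. Buffer was phosphate pH 7.3 with EDTA, DTT and Tween 20. Disruption of binding lowers the polarization signal.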
Pol III holo inh: blocks replication by bacterial DNA polymerase III holoenzyme. AID 603. Potency, µM (titrated, usually from 57.1 µM). actives 0.25% (n = 71,000). reconstituted DNA polymerase III holoenzyme replication, biochemical
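Reconstituted *E. coli* holoenzyme (0.35 nM Pol III, 1 nM beta, 154 nM SSB, 2 nM primase) was preincubated with compound for 15 min at RT. Synthesis on 1.4 nM ssM13Gori ran 35 min, then was stopped with PicoGreen/EDTA and read as dsDNA fluorescence.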
TsaE inh: displaces an ADP probe from E. coli YjeE (TsaE) | P0AF67 | purified YjeE enzyme, qHTS inhibition assay | Potency, µM | actives 0.05% (n = 71,000) | AID 605
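Purified YjeE (10 uM) with BODIPY Texas Red-labeled ADP probe (2 uM); compounds pin-transferred, 15 min at room temperature. Binding inhibition read as decreased fluorescence polarization; ADP titration as control.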
Tau filament bind: tau filament binding. P10636. recombinant tau filaments, thioflavin S fluorescence, 15 h; filaments grown with octadecylsulfate alongside compound. Potency, µM (top dose mostly 57.1 µM). actives 2% (n = 71,000). AID 596;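 further: actives lower thioflavin S fluorescence by blocking filaments or displacing dye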
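Assay mix: 1 uM His-tagged tau, 30 uM sodium octadecylsulfate, thioflavine S dye in HEPES/NaCl/DTT buffer. Compound is added prior to the inducer. Fluorescence after 15 h at 37 C.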
Hits are given with their value; n = inactive; u = inconclusive; x = no result given; ! = a repeat was not active; [ ] = another dose, or the depositor's remark. Hits are enriched below; roughly 3.3% of the tested compounds scored in any of these assays. The call rests on the fitted dose curve; in most records, active means well fitted curve in the direction sought with a large enough effect; inconclusive means small, poorly fitted or top-dose-only effect, or another doubt; inactive means no such curve, though single readings can be large; an effect the other way counts as inactive or inconclusive.

SMILES	ALOX15 inhib	BRCT inh red	BRCT PPI green	Pol III holo inh	TsaE inh	Tau filament bind
C[C@]1(C(=O)O)[C@@H]2CC[C@@H](O2)[C@@]1(C)C(=O)O	n	n	n	n	n	n
CNc1ccccc1C(=O)O	n	n	n	x	x	x
CN[C@H](Cc1ccccc1)c1cccc(OC)c1O	n[11.4 µM]	n[15.4 µM]	n[15.4 µM]	n[11.4 µM]	n	n[11.4 µM]
c1cc2cc(c1)C[n+]1ccc(c3ccccc31)NCc1ccc(cc1)CNc1cc[n+](c3ccccc13)C2	u	n	n	32µM	n	n
O=C1C=CC(=O)c2c(O)cccc21	2µM	u	n[3.08 µM]	x	x	x
CC(C)C[C@H]1C(=O)N2CCCC2[C@]2(O)O[C@](NC(=O)[C@@H]3C=C4c5cccc6[nH]cc(c56)CC4N(C)C3)(C(C)C)C(=O)N12 (stereo not given in full)	n	n	n	x	x	x
CCCCCCCCC(=O)NCc1ccc(O)c(OC)c1	25µM!	n	n	n	n	n
Cc1c(OCC(F)(F)F)ccnc1CS(=O)c1nc2ccccc2[nH]1 (stereo not given)	25µM!	n	n	n	n	n
CC[C@H](CO)NC(=O)[C@@H]1C=C2c3cccc4[nH]cc(c34)C[C@@H]2N(C)C1	n	n	n	n	n	n
CC(C)=CCCC1(C)C=Cc2c(O)c3c(c(CC=C(C)C)c2O1)OC12C(=CC4CC1C(C)(C)OC2(C/C=C(/C)C(=O)O)C4O)C3=O (stereo not given)	20µM	n	n	x	x	x
O=C(O)C[C@H]1OCC=C2CN3CC[C@@]45C6=CC(=O)C(=O)C([N+](=O)[O-])=C6N[C@H]4[C@H]1[C@H]2C[C@@H]35	n[11.4 µM]	n[15.4 µM]	n[15.4 µM]	n[11.4 µM]	n	n[11.4 µM]
CC(C)C[C@H](NP(=O)(O)O[C@@H]1O[C@@H](C)[C@@H](O)[C@@H](O)[C@H]1O)C(=O)N[C@@H](Cc1c[nH]c2ccccc12)C(=O)O	n	n	n	n	n	n
Cl.Cl.Cl.Cl.Cl.Cl.N.N.N.N.NNNNN.NNNNN.O.O.[Ru].[Ru].[Ru]	n	n	n	u	79µM	u
C[CH2][Hg][S]c1ccccc1C(=O)O	1.3µM	n	n[3.08 µM]	x	x	x
CN(C)[C@@H]1C(=O)C(C(N)=O)=C(O)[C@@]2(O)C(=O)C3=C(O)c4c(O)cccc4[C@@](C)(O)[C@H]3[C@H](O)[C@@H]12	u	n	n	n	n	n
CN1CCN(C(=O)COc2ccc3ccccc3c2Br)CC1	n	n	n	n	n	16µM
CC(C)C[C@H]1C(=O)N2CCC[C@@H]2[C@]2(O)O[C@](NC(=O)[C@@H]3C=C4c5cccc6[nH]c(Br)c(c56)C[C@H]4N(C)C3)(C(C)C)C(=O)N12	n	n	n	n	n	32µM
COc1cc2c(cc1OC)[C@@]13CCN4C=C5CCO[C@H]6CC(=O)N2[C@@H]1[C@@H]6[C@H]5C[C@H]43	n[11.4 µM]	n[15.4 µM]	n[15.4 µM]	n[11.4 µM]	n	n[11.4 µM]
CC(C)CCCC1(C)C=Cc2c(O)c3c(c(CCC(C)C)c2O1)OC12C(CC4CC1C(C)(C)OC2(CCC(C)C(=O)O)C4O)C3=O (stereo not given)	u	n	n[3.08 µM]	x	x	x
CC(C)=CCCC1(C)C=Cc2c(O)c3c(c(CC=C(C)C)c2O1)OC12C(=CC4CC1C(C)(C)OC2(C/C=C(/C)C(=O)O)C4=O)C3=O (stereo not given)	16µM	n	n[3.08 µM]	x	x	x
O=C1C=Cc2ccccc2C1=O	u	n	n	x	x	x
CCN1C[C@]2(C)CC[C@@H](O)[C@]34[C@@H]5CC6[C@@H](OC)C[C@@](O)([C@H]5[C@@H]6O)[C@@H](C[C@@H]23)[C@H]14	n	n	n	n	n	n
COc1ccc(Cn2c(N)c(C(=O)NCc3ccco3)c3nc4ccccc4nc32)cc1	u	n	n	n	u	6.3µM
NC(=O)CI	32µM	n	n	n	n	n
COc1ccc2c(c1)CCC1C2CC[C@]2(C)[C@H](NCCCCCCN3C(=O)C=CC3=O)CC[C@@H]12 (stereo not given in full)	n	n	n	n	n	n
SMILES	ALOX15 inhib	BRCT inh red	BRCT PPI green	Pol III holo inh	TsaE inh	Tau filament bind
COc1c(CC=C(C)C)c2c(c3oc(=O)c(-c4ccc(O)cc4)c(O)c13)C=CC(C)(C)O2	n	n	n	x	x	x
CN(C)[C@@H]1C(=O)C(C(N)=O)=C(O)[C@]2(O)C(=O)C3=C(O)c4c(O)cccc4[C@](C)(O)[C@H]3C[C@@H]12	u	u	u	3.2µM	n	n[11.4 µM]
COc1cc(CNC(=O)CCCC/C=C/C(C)C)ccc1O	u	n	n	n	n	n
CC[n+]1c(-c2ccccc2)c2cc(N)ccc2c2ccc(N)cc21	10µM!	u	u	2µM	79µM	0.32µM
c1ccc2c(c1)Nc1ccccc1S2	6.3µM	n	n	n	n	n
Cc1ccc2c(c1N)C(=O)c1ccccc1C2=O	n	n	n	n	n	4µM
